Results as given in PubChem BioAssay (NCATS).
Where “and” joins values, the source holds several entries; their conditions need not be identical. Identical values can stand only once. Inconclusive results are not listed. Calls of active or inactive are those of the source. Unless noted, the call rests on the fitted dose curve; in most records, active means well fitted curve in the direction sought with a large enough effect; inconclusive means small, poorly fitted or top-dose-only effect, or another doubt; inactive means no such curve, though single readings can be large; an effect the other way counts as inactive or inconclusive.

Legend:
[1] = target: Cytochrome P450 3A4 (Homo sapiens) (UniProt P08684); assay: qHTS Assay for Inhibitors and Substrates of Cytochrome P450 3A4 (AID 884); further: on the % scale 0 is the no-effect control and ±100 the full control effect; nearly all actives have a fitted effect of over 50% in size
How it was run: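 20 nM human CYP3A4 with 25 uM Luciferin-PPXE (at KM) in 200 mM KPO4, preincubated 10 min with compound; NADPH regeneration started a 60 min RT reaction. Luciferin detected by luminescence, normalized to 57 uM ketoconazole as full inhibition.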

[2] = Confirmation and Secondary Assay for Modulators of Hemoglobin Beta Chain Splicing at IVS2 654 locus (AID 910);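 further: HeLa cells stably carrying EGFP split by mutant beta-globin IVS2-654 intron; % of control where 0% means no effect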
How it was run: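 HeLa cells stably expressing EGFP interrupted by β-globin IVS2-654 intron, seeded overnight in Opti-MEM/2% FCS, then treated 2 days at 37 °C. Restored splicing read as total peak GFP intensity per well by laser scanning cytometry (488 nm excitation, 500–520 nm emission); 500 nM antisense PNA as control.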

[3] = Confirmation and Secondary Assay for Modulators of Hemoglobin Beta Chain Splicing at IVS2 705 locus (AID 930);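 further: HeLa cells stably expressing the EGFP-705 splicing reporter; GFP fluorescence per well restored by corrected splicing of the IVS2-705 intron in EGFP; % of control where 0% means no effect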
How it was run: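 First, HeLa EGFP-705 cells are seeded at 500/well in Optimem with 2% FCS and left overnight. Next, compound or DMSO is added for 2 days. Finally wells are laser-scanned and total peak GFP intensity scored.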

[4] = qHTS Assay for Lipid Storage Modulators (AID 1519; calls by dose curve); details: Drosophila S3 cells, BODIPY lipid droplet/cell ratio, laser cytometry, cells loaded with oleic acid; for activity change, negative = inhibition: at 57.5 µM (top of the series)
How it was run: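 Cells seeded at 5,000 per well were treated with compounds over a concentration series and loaded with oleic acid (400 uM, as added). Lipid droplet fluorescence (488 nm excitation, 500-530 nm channel) was read by laser-scanning cytometry and normalized to 20 uM Triacsin C.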

[5] = target: Lysosomal acid glucosylceramidase (Homo sapiens) (UniProt P04062); assay: Glucocerebrosidase-p2 (AID 348; in the data active means potency below about 10 µM; further: potency means the concentration at half of the fitted maximal effect); details: purified GBA, blue fluorogenic substrate, 40 min
How it was run: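 Compounds titrated from 0.6 nM upwards against 0.2 nM enzyme in pH 5.9 citric acid/KH2PO4, taurocholate, tween-20; blue fluorogenic substrate 80 uM, 40 min room temperature, stopped and read Ex 365/Em 440 for AC50.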

[6] = AP1 Signaling Pathway (AID 357; active means well fitted curve in either direction with a large enough effect, not every such curve was filed as active; further: on the % scale 0 is the no-effect control and ±100 the full control effect); details: ME-180 AP-1-bla reporter, EGF-induced, beta-lactamase ratio, 5 h; at 7.69 µM (top of the series) unless noted
How it was run: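 AP-1-bla ME-180 cells with beta-lactamase reporter under AP-1 response element, stimulated with EC50 EGF; compounds titrated, 5 hours at 37 degrees Celsius. CCF4 read at 460/530 nm ratio; positive and negative modulators judged by AC50.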

[7] = NFAT Signaling Pathway (AID 444; active means well fitted curve in either direction with a large enough effect, not every such curve was filed as active;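 further: carbachol stimulus at about its EC50 of 1 µM final; on the % scale 0 is the no-effect control and ±100 the full control effect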); details: Jurkat NFAT-bla M1, carbachol, beta-lactamase ratio, 5 h; at 7.69 µM (top of the series) unless noted
How it was run: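 Jurkat cells with NFAT-driven β-lactamase reporter and co-expressed M1 receptor, stimulated with carbachol (final 1 uM, ~EC50), compound titration, 5 h at 37 °C. CCF4 loaded 1 h at RT; 460/530 nm ratio gave %activity and AC50.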

[8] = Stat Signaling Pathway (AID 446; active means well fitted curve in either direction with a large enough effect, not every such curve was filed as active;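 further: ME-180 cervical cancer cells given 40 pM IL-6 alongside compound; SIE-controlled beta-lactamase reporter measured as 460/530 nm FRET emission ratio; on the % scale 0 is the no-effect control and ±100 the full control effect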); details: ME-180 SIE beta-lactamase reporter, IL-6 stimulated, 5 h; at 7.69 µM (top of the series) unless noted
How it was run: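 ME-180 SIE-bla cells; overnight plating; cpd + IL-6 40 pM, 5 h, 37 C; LiveBLAzer 2.5 h RT; 460/530 nm emission ratio. Normalized to 300 pM IL-6 and 125 nM JAK inhibitor controls.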

[9] = target: Glucocorticoid receptor (Homo sapiens) (UniProt P04150); assay: GR-GFP Redistribution (AID 450;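 active means compounds whose dose series gives a full or clear partial fitted curve of increased nuclear translocation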; further: potency means the concentration at half of the fitted maximal effect); details: U2OS GR-GFP nuclear translocation, laser cytometry, 2 h
[10] = target: Glucocorticoid receptor (Homo sapiens) (UniProt P04150); assay: GR-EFC Redistribution (AID 451; calls by dose curve; further: potency means the concentration at half of the fitted maximal effect); details: CHO-K1 GR-EFC translocation, beta-gal luminescence, 2 h
How it was run: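 CHO-K1 cells expressing nuclear EA and GR-ED fragments of b-gal; compounds titrated up to 46 uM final, 2 h at 37 C. GR nuclear translocation read as complemented b-gal luminescence after 1 h RT detection.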

[11] = target: Mitogen-activated protein kinase 10 (Mus musculus) (UniProt Q61831); assay: JNK3 AlphaScreen Assay (AID 530; active means well fitted curve in either direction with a large enough effect, not every such curve was filed as active;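 further: kinase came from lysate of stimulated human HepG2 cells; signal reports phosphorylation of biotinylated GST-cJun 1-79 at Ser73 with 10 µM ATP; on the % scale 0 is the no-effect control and ±100 the full control effect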)
How it was run: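 Pre-activated (IL-1β/TNFα) JNK3 in HepG2 lysates phosphorylates biotin-GST-cJun(1-79), 10 uM ATP; anti-phospho-cJun(Ser73) AlphaScreen read at room temperature, pH 7.6 Tris buffer. Compounds pre-incubated 15 min as titrations.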

[12] = target: 3',5'-cyclic-AMP phosphodiesterase 4B (Homo sapiens) (UniProt Q07343); assay: qHTS Assay for Inhibitors of PDE-IV (AID 607; active means well fitted activation curve with a large enough effect in the main read-out, with a control signal flat, not every such curve was filed as active; further: % of control where 0% means no effect)
How it was run: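 ACTOne HEK293 cells carry a modified cAMP-gated CNG channel and express endogenous PDE4; plated 1000 cells/well, compounds up to 22.9 uM final. Membrane-potential dye fluorescence (ex 535/em 590) was read; parental cells received 10 uM forskolin + 100 uM RO 20-1724.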

[13] = target: Cytochrome P450 3A4 (Homo sapiens) (UniProt P08684); assay: qHTS Assay for Activators of Cytochrome P450 3A4 (AID 885); further: nearly all actives have a fitted effect of over 65% in size
How it was run: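 20nM CYP3A4 + 25uM Luciferin-PPXE (=KM), 200mM KPO4; cpd 10 min RT; NADPH regen, 60 min RT; stop w/ detection buffer, 20 min; luminescence. Normalized to 57 uM ketoconazole.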

[14] = target: Dual specificity protein kinase CLK4 (Homo sapiens) (UniProt Q9HAZ1); assay: qHTS Assay for Inhibitors of CDC-like Kinase 4 (ADP-Glo Assay) (AID 1771); further: nearly all actives have a fitted effect of over 70% in size; further: potency means the concentration at half of the fitted maximal effect
How it was run: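 Luminescence from ADP-Glo reports ADP produced by 25 nM Clk4 acting on 100 uM RS repeat peptide with 1 uM ATP over 1 hr at room temperature; residual ATP is depleted before ADP is converted to ATP for detection.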

[15] = target: Ubiquitin carboxyl-terminal hydrolase 1 (Homo sapiens) (UniProt O94782); assay: Inhibitors of USP1/UAF1: Pilot qHTS (AID 504865);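 further: rhodamine fluorescence freed from ubiquitin-rhodamine substrate followed over time; top concentration of the series differs between compounds; on the % scale 0 is the no-effect control and ±100 the full control effect; nearly all actives have a fitted effect of over 35% in size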
How it was run: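 In 50mM HEPES pH 7.8 containing 0.5mM EDTA, 1mM TCEP, 0.1 mg/ml BSA and 0.01% Tween-20, 1nM USP1/UAF1 is exposed to compound for 15 min, then Ub-Rho (150nM final) is added and fluorescence is read over time.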

[16] = qHTS Assay for Identification of Small Molecule Agonists for Hypoxia Response Element Signaling Pathway (AID 914; active means well fitted activation curve with a large enough effect in the signal ratio, with a control signal flat, not every such curve was filed as active; the % refers to the signal ratio; further: potency means the concentration at half of the fitted maximal effect); details: ME-180 (cervical carcinoma) HRE-bla reporter, beta-lactamase ratio, CoCl2, 17 h; activation: stronger effect = higher value
How it was run: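 Positive modulation of EC50 CoCl2-induced hypoxia response element signaling is measured in ME-180 cells with a beta-lactamase reporter. Compounds are titrated, incubation runs 17 hours, and %Activity derives from the blue/green ratio.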

[17] = target: Dual specificity protein kinase CLK4 (Homo sapiens) (UniProt Q9HAZ1); assay: qHTS Assay for Inhibitors of CDC-like Kinase 4 (ADP-FP Assay) (AID 1795);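 further: recombinant human CLK4 phosphorylating RS repeat peptide at 1 µM ATP; on the % scale 0 is the no-effect control and ±100 the full control effect; nearly all actives have a fitted effect of over 60% in size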
How it was run: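 Clk4 6.25 nM; RS peptide 100 uM; ATP 1 uM; 25 mM Tris pH 7.5, 10 mM MgCl2; 1 h reaction. ADP detected via antibody/orange tracer FP displacement; TG003 positive control.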

[18] = target: Cytochrome P450 1A2 (Homo sapiens) (UniProt P05177); assay: p450-cyp1a2 (AID 410; calls by dose curve; further: potency means the concentration at half of the fitted maximal effect)
How it was run: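 Luminescent readout of luciferin formed from Luciferin-ME by human CYP1A2; data normalized against complete inhibition by 57 uM furafylline. Enzyme 20nM, substrate 100uM at Km, 100mM KPO4 buffer, 60 min reaction at room temperature.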

[19] = target: Cytochrome P450 2C19 (Homo sapiens) (UniProt P33261); assay: qHTS Assay for Inhibitors and Substrates of Cytochrome P450 2C19 (AID 899); further: potency means the concentration at half of the fitted maximal effect; nearly all actives have a fitted effect of over 60% in size
How it was run: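 5 nM human CYP2C19 with 10uM Luciferin-H EGE (at KM) in 50mM KPO4, compound preincubated 10 min at 37C, then NADPH regeneration for 60 min at 37C. Luciferin read by luminescence after detection reagent; normalized to 57uM ketoconazole as full inhibition.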

[20] = measured here: cell count channel max response
[21] = measured here: lipid channel max response

Sequence of Dual specificity protein kinase CLK4 (Homo sapiens) (Q9HAZ1 whole entry, looked up): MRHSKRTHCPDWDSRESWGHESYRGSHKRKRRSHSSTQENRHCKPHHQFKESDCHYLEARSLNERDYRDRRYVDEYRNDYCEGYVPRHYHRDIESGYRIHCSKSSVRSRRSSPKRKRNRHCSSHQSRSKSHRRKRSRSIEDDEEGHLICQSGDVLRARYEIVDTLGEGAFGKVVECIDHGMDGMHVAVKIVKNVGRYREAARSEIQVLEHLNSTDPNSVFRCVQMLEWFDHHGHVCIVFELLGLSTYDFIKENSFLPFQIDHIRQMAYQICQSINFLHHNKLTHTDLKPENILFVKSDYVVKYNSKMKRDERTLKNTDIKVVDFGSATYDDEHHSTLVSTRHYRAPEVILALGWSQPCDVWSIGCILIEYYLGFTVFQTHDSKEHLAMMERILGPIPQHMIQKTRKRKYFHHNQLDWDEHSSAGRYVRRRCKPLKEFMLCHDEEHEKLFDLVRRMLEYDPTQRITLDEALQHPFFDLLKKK
Sequence of Lysosomal acid glucosylceramidase (Homo sapiens) (P04062 whole entry, looked up): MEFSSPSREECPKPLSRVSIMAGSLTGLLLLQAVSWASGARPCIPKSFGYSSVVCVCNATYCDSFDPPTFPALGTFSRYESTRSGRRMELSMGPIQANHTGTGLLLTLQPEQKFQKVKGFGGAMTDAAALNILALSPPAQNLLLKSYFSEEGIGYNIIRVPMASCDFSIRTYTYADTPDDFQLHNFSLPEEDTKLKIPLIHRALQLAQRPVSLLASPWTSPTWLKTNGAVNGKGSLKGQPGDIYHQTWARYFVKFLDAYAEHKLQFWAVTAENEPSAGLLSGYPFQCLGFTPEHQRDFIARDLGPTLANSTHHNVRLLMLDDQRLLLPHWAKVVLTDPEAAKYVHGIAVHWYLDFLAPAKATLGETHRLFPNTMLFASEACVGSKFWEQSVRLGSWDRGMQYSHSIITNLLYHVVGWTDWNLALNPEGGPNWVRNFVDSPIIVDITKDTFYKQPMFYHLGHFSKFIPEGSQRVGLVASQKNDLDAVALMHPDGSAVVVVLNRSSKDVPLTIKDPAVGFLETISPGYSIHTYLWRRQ
Sequence of Glucocorticoid receptor (Homo sapiens) (P04150 whole entry, looked up, the tested form may be a part): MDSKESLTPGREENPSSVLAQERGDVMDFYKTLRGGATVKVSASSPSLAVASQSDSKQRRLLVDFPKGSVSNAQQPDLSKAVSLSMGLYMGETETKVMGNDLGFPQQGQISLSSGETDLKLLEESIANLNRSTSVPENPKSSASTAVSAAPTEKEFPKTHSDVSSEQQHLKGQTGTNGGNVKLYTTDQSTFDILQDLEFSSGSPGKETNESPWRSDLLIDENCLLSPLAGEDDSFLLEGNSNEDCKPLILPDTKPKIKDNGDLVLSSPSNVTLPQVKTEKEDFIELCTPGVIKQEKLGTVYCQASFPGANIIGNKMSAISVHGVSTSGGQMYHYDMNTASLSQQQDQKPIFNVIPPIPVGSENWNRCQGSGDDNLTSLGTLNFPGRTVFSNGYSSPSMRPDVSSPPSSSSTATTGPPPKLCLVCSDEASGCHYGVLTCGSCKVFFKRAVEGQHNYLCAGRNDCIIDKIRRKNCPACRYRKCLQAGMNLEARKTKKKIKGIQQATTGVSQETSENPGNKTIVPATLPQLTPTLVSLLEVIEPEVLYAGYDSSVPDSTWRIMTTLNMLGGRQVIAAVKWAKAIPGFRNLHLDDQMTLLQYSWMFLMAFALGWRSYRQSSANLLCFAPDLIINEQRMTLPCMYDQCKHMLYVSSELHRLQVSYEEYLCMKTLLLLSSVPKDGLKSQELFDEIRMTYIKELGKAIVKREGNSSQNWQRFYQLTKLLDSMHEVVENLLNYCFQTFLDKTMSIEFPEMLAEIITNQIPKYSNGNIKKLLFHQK
Sequence of Cytochrome P450 3A4 (Homo sapiens) (P08684 whole entry, looked up): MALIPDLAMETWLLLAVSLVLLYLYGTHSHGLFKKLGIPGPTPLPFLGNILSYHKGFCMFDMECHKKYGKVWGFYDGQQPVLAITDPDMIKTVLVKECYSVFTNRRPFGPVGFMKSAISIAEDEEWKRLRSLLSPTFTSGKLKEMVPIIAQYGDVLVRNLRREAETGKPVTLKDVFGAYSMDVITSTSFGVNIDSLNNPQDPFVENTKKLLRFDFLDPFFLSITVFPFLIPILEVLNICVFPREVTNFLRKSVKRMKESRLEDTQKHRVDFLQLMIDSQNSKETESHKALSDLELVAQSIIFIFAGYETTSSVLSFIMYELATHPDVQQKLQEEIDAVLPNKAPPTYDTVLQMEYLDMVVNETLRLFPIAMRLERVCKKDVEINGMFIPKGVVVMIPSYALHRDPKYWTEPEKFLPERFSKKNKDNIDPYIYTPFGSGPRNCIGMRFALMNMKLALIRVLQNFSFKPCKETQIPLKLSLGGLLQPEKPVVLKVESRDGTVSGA
Sequence of 3',5'-cyclic-AMP phosphodiesterase 4B (Homo sapiens) (Q07343 whole entry, looked up): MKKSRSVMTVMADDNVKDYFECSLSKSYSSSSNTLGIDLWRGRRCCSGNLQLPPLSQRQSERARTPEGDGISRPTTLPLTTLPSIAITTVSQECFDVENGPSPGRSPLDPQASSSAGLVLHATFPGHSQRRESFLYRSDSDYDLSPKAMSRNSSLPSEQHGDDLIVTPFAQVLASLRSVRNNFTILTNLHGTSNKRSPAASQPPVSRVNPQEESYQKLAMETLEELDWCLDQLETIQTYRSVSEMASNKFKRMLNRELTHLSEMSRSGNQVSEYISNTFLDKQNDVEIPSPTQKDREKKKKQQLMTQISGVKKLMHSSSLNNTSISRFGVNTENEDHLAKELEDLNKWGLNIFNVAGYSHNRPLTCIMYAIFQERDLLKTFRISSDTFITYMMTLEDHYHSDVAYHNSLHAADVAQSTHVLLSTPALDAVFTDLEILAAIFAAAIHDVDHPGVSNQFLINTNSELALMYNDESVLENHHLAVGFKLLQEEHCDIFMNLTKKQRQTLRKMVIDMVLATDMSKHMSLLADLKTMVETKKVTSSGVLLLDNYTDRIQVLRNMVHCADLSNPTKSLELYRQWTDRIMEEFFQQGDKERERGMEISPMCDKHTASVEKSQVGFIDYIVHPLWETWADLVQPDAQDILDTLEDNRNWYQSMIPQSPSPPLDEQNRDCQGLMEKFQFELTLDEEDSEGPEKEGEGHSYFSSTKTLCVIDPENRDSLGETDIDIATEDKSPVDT
Sequence of Ubiquitin carboxyl-terminal hydrolase 1 (Homo sapiens) (O94782 whole entry, looked up): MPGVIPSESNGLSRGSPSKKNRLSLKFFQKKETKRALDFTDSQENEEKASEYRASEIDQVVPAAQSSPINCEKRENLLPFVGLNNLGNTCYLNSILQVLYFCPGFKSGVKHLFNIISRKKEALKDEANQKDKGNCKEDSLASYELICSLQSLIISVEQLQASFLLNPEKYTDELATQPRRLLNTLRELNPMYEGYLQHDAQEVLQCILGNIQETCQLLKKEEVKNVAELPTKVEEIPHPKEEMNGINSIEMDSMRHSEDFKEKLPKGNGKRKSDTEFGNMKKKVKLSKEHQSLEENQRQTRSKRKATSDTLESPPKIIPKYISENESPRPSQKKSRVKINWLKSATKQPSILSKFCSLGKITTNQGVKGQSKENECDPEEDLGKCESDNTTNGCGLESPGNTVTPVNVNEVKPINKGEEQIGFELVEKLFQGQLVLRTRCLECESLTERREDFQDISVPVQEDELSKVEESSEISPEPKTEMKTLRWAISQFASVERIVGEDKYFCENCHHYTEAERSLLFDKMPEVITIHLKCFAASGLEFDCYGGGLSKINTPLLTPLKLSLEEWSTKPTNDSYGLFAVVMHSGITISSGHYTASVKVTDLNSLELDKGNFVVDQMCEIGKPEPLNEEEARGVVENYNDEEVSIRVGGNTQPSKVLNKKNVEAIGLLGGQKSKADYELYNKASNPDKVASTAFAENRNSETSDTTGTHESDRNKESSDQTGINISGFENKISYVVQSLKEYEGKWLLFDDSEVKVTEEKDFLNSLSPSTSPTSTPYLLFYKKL
Sequence of Cytochrome P450 2C19 (Homo sapiens) (P33261 whole entry, looked up): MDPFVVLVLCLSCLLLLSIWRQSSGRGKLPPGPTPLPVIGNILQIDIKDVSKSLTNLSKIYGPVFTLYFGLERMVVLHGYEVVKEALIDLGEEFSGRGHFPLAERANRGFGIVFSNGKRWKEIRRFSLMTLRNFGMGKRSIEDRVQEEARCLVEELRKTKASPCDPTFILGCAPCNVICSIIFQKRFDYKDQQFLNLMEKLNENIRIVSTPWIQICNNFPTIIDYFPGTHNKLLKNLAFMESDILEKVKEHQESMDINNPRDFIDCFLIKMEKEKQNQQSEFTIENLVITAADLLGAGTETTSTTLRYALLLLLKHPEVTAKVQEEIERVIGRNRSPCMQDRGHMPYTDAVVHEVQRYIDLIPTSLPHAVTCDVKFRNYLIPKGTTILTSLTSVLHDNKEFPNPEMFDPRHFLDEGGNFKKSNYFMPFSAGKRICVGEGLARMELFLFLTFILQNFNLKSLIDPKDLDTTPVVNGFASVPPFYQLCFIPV
Sequence of Cytochrome P450 1A2 (Homo sapiens) (P05177 whole entry, looked up): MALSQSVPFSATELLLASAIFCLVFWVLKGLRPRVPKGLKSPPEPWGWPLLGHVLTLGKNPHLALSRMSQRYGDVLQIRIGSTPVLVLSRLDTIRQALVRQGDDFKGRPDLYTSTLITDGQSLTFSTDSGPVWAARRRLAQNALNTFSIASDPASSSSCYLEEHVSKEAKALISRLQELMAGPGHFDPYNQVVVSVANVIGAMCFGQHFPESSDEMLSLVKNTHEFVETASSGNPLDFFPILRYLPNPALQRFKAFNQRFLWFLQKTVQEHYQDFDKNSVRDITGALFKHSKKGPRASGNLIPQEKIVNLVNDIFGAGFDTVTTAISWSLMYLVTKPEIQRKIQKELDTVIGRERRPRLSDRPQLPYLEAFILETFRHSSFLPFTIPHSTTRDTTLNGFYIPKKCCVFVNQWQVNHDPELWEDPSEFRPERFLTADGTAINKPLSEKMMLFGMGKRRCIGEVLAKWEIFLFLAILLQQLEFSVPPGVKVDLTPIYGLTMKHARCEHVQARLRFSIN

C=C(NC(=O)C(=C)NC(=O)c1csc(C2=NC3c4csc(n4)C4NC(=O)c5csc(n5)C(C(C)(O)C(C)O)NC(=O)C5CSC(=N5)C(=CC)NC(=O)C(C(C)O)NC(=O)c5csc(n5)C3(CC2)NC(=O)C(C)NC(=O)C(=C)NC(=O)C(C)NC(=O)C(C(C)CC)NC2C=Cc3c(C(C)O)cc(nc3C2O)C(=O)OC4C)n1)C(N)=O (stereo not given)
Potency [1]: inactive
Potency [2]: inactive
outcome [3]: inactive
activity change, negative = inhibition [4]: -19.2% (inactive)
max response [4, 20]: 27.8%
max response [4, 21]: 5.44%

Cc1nc2cnc(Nc3ccccc3)nc2n(C[C@H]2CCCO2)c1=O
Potency [5]: > 11.4 µM (inactive)
activity change, negative = inhibition [6]: -11% (inactive)
activity change, negative = inhibition [7]: 9.56% (inactive)
activity, negative = inhibition [8]: -15.1% (inactive)
Potency [9]: > 9.22 µM (inactive)
Potency [10]: > 46 µM (inactive)
Potency [11]: inactive
Potency [12]: inactive
Potency [13]: inactive
activity change, negative = inhibition [4]: -5.71% (inactive)
max response [4, 20]: -3%
max response [4, 21]: -12.3%
Potency [14]: 22.4 µM (active)
Potency [15]: inactive

CN1CCN(c2ncc3nc(-c4ccccc4)c(=O)n(C4CC4)c3n2)CC1
Potency [5]: > 11.4 µM (inactive)
activity change, negative = inhibition [7]: 30% (inactive)
Potency [9]: > 9.22 µM (inactive)
Potency [10]: > 46 µM (inactive)
Potency [11]: inactive
Potency [12]: inactive
Potency [16]: 3.98 µM (active)
activity change, negative = inhibition [4]: 4.04% (inactive)
max response [4, 20]: 24.3%
max response [4, 21]: 27.3%
Potency [14]: inactive
Potency [17]: inactive
Potency [15]: inactive

FC(F)(F)c1ccccc1-c1ccc2ncnc(N3CCOCC3)c2c1
Potency [5]: > 11.4 µM (inactive)
Potency [18]: 0.251 µM (active)
activity, negative = inhibition [8]: 4.75% (inactive)
Potency [9]: > 46 µM (inactive)
Potency [10]: > 46 µM (inactive)
Potency [11]: inactive
Potency [13]: inactive
Potency [19]: 0.631 µM (active)
activity change, negative = inhibition [4]: 5.7% (inactive)
max response [4, 20]: 20.5%
max response [4, 21]: 23.6%
Potency [17]: inactive
Potency [15]: inactive

C=CC(C)(O)CCC=C(C)C (stereo not given)
Potency [11]: inactive
Potency [1]: inactive
activity change, negative = inhibition [4]: -9.56% (inactive)
max response [4, 20]: -17.5%
max response [4, 21]: -25.1%
Potency [15]: inactive

O=C(/C=C/c1ccc(O)c(O)c1)OC(Cc1ccc(O)c(O)c1)C(=O)O (stereo not given)
Potency [1]: inactive
Potency [2]: inactive
activity change, negative = inhibition [4]: 6.07% (inactive) and 7.21% (inactive)
max response [4, 20]: 10.1% and -5.16%
max response [4, 21]: 18.1% and 1.39%
Potency [15]: inactive

COc1cccc(Cn2c(=O)cnc3cnc(N4CCN(C)CC4)nc32)c1
Potency [5]: > 11.4 µM (inactive)
activity change, negative = inhibition [6]: -3.06% (inactive)
activity change, negative = inhibition [7]: -19.9% (inactive)
activity, negative = inhibition [8]: -11.2% (inactive)
Potency [9]: > 9.22 µM (inactive)
Potency [10]: > 46 µM (inactive)
Potency [11]: inactive
Potency [12]: inactive
Potency [13]: inactive
activity change, negative = inhibition [4]: 5.18% (inactive)
max response [4, 20]: 20.4%
max response [4, 21]: 22.6%
Potency [17]: inactive
Potency [15]: inactive

COS(C)(=O)=O
Potency [11]: inactive
Potency [1]: inactive
Potency [2]: inactive
outcome [3]: inactive
activity change, negative = inhibition [4]: 5.21% (inactive)
max response [4, 20]: -1.86%
max response [4, 21]: 4.2%
Potency [15]: inactive
